Measured values published in PubChem BioAssay (NCI).
The panel holds about 79,000 compounds, 15% with a hit somewhere; the sample as a whole holds those more often. The source made the active and inactive calls. Rule as the data show it: active = growth inhibition above about 70%; inactive = the rest.

Assays:
[1] = NCI Yeast Anticancer Drug Screen. Data for the rad50 strain (AID 155);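 also: 0% = growth of vehicle-only cultures of the same strain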; conditions: S. cerevisiae rad50 strain growth inhibition, stronger effect = higher value
How it was run: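 Inhibition values express reduced yeast growth in compound-treated cultures relative to vehicle-treated controls.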

[2] = NCI Yeast Anticancer Drug Screen. Data for the mec2-1 strain (AID 157); conditions: S. cerevisiae mec2-1 strain, stronger effect = higher value
How it was run: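 Strain: mec2-1 (DNA repair/cell cycle alteration). Compound exposure, then growth measured; inhibition expressed relative to vehicle.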

[3] = NCI Yeast Anticancer Drug Screen. Data for the sgs1 mgt1 strain (AID 161);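 also: 0% = growth of cultures given vehicle only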; conditions: S. cerevisiae sgs1 mgt1 strain, stronger effect = higher value
How it was run: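 Genetically altered yeast, compound exposure, growth inhibition relative to vehicle.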

[4] = NCI Yeast Anticancer Drug Screen. Data for the cln2 rad14 strain (AID 165);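 also: 0% = growth equal to vehicle treated cultures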; conditions: S. cerevisiae cln2 rad14 strain, stronger effect = higher value
How it was run: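 Compounds are applied to the cln2 rad14 yeast strain, and growth is then compared with that of vehicle-treated cultures to give inhibition.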

[5] = NCI Yeast Anticancer Drug Screen. Data for the bub3 strain (AID 167); conditions: S. cerevisiae bub3 mutant strain, stronger effect = higher value
How it was run: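 Steps: expose the mutant yeast strain to compound; grow alongside vehicle-treated cultures; measure growth; express inhibition against the vehicle cultures.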

[6] = NCI Yeast Anticancer Drug Screen. Data for the mlh1 rad18 strain (AID 175); conditions: S. cerevisiae mlh1 rad18 strain growth inhibition, stronger effect = higher value
How it was run: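 Read-out is yeast growth inhibition, calculated against vehicle-only controls. The compound was applied to a strain engineered with DNA damage repair alterations.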

[7] = at 5.0 µM (retest, dose inferred, filed as 0.5)
[8] = at 50.0 µM (retest, dose inferred, filed as 5.0)

Measured: growth inhibition

Cc1ccc(/C=N/NS(=O)(=O)c2ccccc2)c(C)c1
inactive: [1]; [7] -27% | [1]; [8] 25% | [1]; at 50.0 µM 30.6% | [2]; [7] -10% | [2]; [8] 1% | [2]; at 50.0 µM 18.9% | [3]; [7] 1% | [3]; [8] 15% | [3]; at 50.0 µM 15% | [4]; [7] -23% | [4]; [8] 42% | [4]; at 50.0 µM -25.8% | [5]; [7] 3% | [5]; [8] 41% | [5]; at 50.0 µM 11.1% | [6]; [7] -11% | [6]; [8] 46% | [6]; at 50.0 µM 36.9%

CCC1CCCN1CCOC(=O)C(c1ccccc1)C1C=CCC1 (configuration not stated)
inactive: [1]; [7] 31% | [1]; [8] 51% | [1]; at 50.0 µM 52.9% | [2]; [7] 23% | [2]; [8] 58% | [2]; at 50.0 µM 33.9% | [3]; [7] 40% | [4]; [7] 32% | [4]; [8] 62% | [4]; at 50.0 µM 62.4% | [5]; [7] 40% | [5]; [8] 60% | [5]; at 50.0 µM 48.6% | [6]; [7] 60% | [6]; at 50.0 µM 63%
active: [3]; [8] 74% | [3]; at 50.0 µM 72% | [6]; [8] 79%

Nc1nc(-c2ccc(Cl)cc2)c(N=Nc2ccc(Br)cc2)s1
inactive: [1]; [7] 1% | [2]; [7] -20% | [3]; [7] 3% | [4]; [7] -11% | [5]; [7] -17% | [6]; [7] 11%
active: [1]; [8] 93% | [1]; at 50.0 µM 97.5% | [2]; [8] 96% | [2]; at 50.0 µM 98% | [3]; [8] 94% | [3]; at 50.0 µM 98.3% | [4]; [8] 89% | [4]; at 50.0 µM 95.4% | [5]; [8] 91% | [5]; at 50.0 µM 96.5% | [6]; [8] 97% | [6]; at 50.0 µM 98.5%

CCCCCCCCCCCCOC(=O)C[n+]1cccc(C(N)=O)c1
inactive: [1]; [7] -1% | [2]; [7] -4% | [3]; [7] -3% | [4]; [7] -8% | [5]; [7] -6% | [6]; [7] -4%
active: [1]; [8] 99% | [1]; at 50.0 µM 99.8% | [2]; [8] 99% | [2]; at 50.0 µM 99.7% | [3]; [8] 81% | [3]; at 50.0 µM 99.8% | [4]; [8] 96% | [4]; at 50.0 µM 98.2% | [5]; [8] 99% | [5]; at 50.0 µM 99.6% | [6]; [8] 99% | [6]; at 50.0 µM 99.7%
